Measured values as given in PubChem BioAssay (NCI).
Compounds without any hit were thinned out: in the full panel of roughly 83,000, 20% have a hit.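 Testing used 96-well plates and a 48-hour single-concentration exposure. Example: -40 means 40% of the starting cells died.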 Calls of active or inactive are those of the source. Rule for the calls: active = growth percent below 10; inactive = the rest.

Legend:
Experiment in all cases: NCI-60 one-dose screen, 48 h (100 = growth as untreated, 0 = no growth, -100 = all killed)
Settings in all cases: 10 µM unless noted
NCI-H23 lung = system: NCI-H23 lung
NCI-H226 lung = system: NCI-H226 lung
NCI-H322M lung = system: NCI-H322M lung
HOP-62 NSCLC = system: HOP-62 NSCLC
NCI-H460 lung = system: NCI-H460 lung
HOP-92 NSCLC = system: HOP-92 NSCLC
NCI-H522 lung = system: NCI-H522 lung
A549/ATCC NSCLC = system: A549/ATCC NSCLC
786-0 renal = system: 786-0 renal
COLO 205 colon = system: COLO 205 colon

Measured: growth

Cn1ccnc1C(=O)C(=O)Nc1ccc(CC(=O)Nc2ccccc2)cc1
inactive: NCI-H23 lung 104% | NCI-H226 lung 96.4% | NCI-H322M lung 102% | HOP-62 NSCLC 107% | NCI-H460 lung 102% | HOP-92 NSCLC 103% | NCI-H522 lung 99.5% | A549/ATCC NSCLC 108% | 786-0 renal 104% | COLO 205 colon 109%

COc1ccc(-c2ccc3cnc4sc(-c5ccc(OC)cc5)nc4c3n2)cc1
inactive: NCI-H23 lung 91% | NCI-H226 lung 85.7% | NCI-H322M lung 86.7% | HOP-62 NSCLC 97.8% | NCI-H460 lung 102% | HOP-92 NSCLC 100% | NCI-H522 lung 87.4% | A549/ATCC NSCLC 93.1% | 786-0 renal 106% | COLO 205 colon 104%

CN(C)C1CCN(Cc2ccc(NC(=O)c3cncc(C#Cc4cnc(N)c5ncccc45)c3)cc2C(F)(F)F)CC1
active: NCI-H460 lung 0.477% | 786-0 renal -78.9%
inactive: NCI-H23 lung 84.7% | NCI-H226 lung 90% | NCI-H322M lung 112% | HOP-62 NSCLC 75.5% | HOP-92 NSCLC 66.4% | NCI-H522 lung 84.9% | A549/ATCC NSCLC 72.2% | COLO 205 colon 69.6%

COc1cc(/C=C\c2cc(/C=C\c3ccc(O)c(OC)c3)n(C(=O)COc3ccc(Cl)cc3Cl)n2)ccc1O
inactive: NCI-H23 lung 14.1% | NCI-H226 lung 26.5% | NCI-H322M lung 40.8% | HOP-62 NSCLC 11.3% | HOP-92 NSCLC 12.5% | A549/ATCC NSCLC 10.6% | 786-0 renal 13.7% | COLO 205 colon 82.4%
active: NCI-H460 lung 9.28% | NCI-H522 lung -28.7%

CN(CCOc1ccc(C#N)cc1)CCOc1ccc(C#N)cc1
inactive: NCI-H23 lung 56.5% | NCI-H226 lung 62% | NCI-H322M lung 87.1% | HOP-62 NSCLC 46% | NCI-H460 lung 120% | HOP-92 NSCLC 63.3% | NCI-H522 lung 86.6% | A549/ATCC NSCLC 60.2% | 786-0 renal 26.3% | COLO 205 colon 52.1%

C=C1C(=O)O[C@H]2[C@H]1CC/C(COC(=O)CSCCSCC(=O)OC/C1=C/CC[C@@]3(C)O[C@H]3[C@H]3OC(=O)C(=C)[C@@H]3CC1)=C\CC[C@@]1(C)O[C@@H]21
active: NCI-H226 lung 8.95% | HOP-92 NSCLC -0.141% | NCI-H522 lung -76.2% | 786-0 renal -24.2% | COLO 205 colon -37.7%
inactive: NCI-H23 lung 40.6% | NCI-H322M lung 77.2% | HOP-62 NSCLC 81.2% | NCI-H460 lung 22.1% | A549/ATCC NSCLC 69.5%

Fc1cc(F)cc(C(c2c[nH]c3ccccc23)c2c[nH]c3ccccc23)c1
inactive: NCI-H23 lung 89.4% | NCI-H226 lung 103% | NCI-H322M lung 86.1% | HOP-62 NSCLC 91.1% | NCI-H460 lung 97.8% | HOP-92 NSCLC 89.4% | NCI-H522 lung 75% | A549/ATCC NSCLC 82% | 786-0 renal 98% | COLO 205 colon 97.8%

CN1C(=O)/C(=C/c2cn(-c3ccccc3)nc2-c2ccccc2)SC1=S
inactive: NCI-H23 lung 95.4% | NCI-H226 lung 98.3% | NCI-H322M lung 107% | HOP-62 NSCLC 97.9% | NCI-H460 lung 101% | HOP-92 NSCLC 51.4% | NCI-H522 lung 90.2% | A549/ATCC NSCLC 102% | 786-0 renal 107% | COLO 205 colon 124%

CCCCNc1ccc(C#N)c(OCCN(CC)CC)c1
inactive: NCI-H23 lung 92.8% | NCI-H226 lung 88% | NCI-H322M lung 100% | HOP-62 NSCLC 101% | NCI-H460 lung 104% | HOP-92 NSCLC 94.4% | NCI-H522 lung 92.8% | A549/ATCC NSCLC 101% | 786-0 renal 112% | COLO 205 colon 100%

O=C1c2cccnc2C(=O)c2c1c(C(=O)NCCCN1CCCCC1)c1ccccn21
active: NCI-H23 lung -36.1% | NCI-H226 lung -39.8% | NCI-H322M lung -35.9% | HOP-62 NSCLC -37.5% | NCI-H460 lung -69.9% | HOP-92 NSCLC -30.5% | NCI-H522 lung -51% | A549/ATCC NSCLC -42.9% | 786-0 renal 5.99% | COLO 205 colon -82.2%

CO/N=C(/C)c1ccc(NC(=O)CSc2nnc(-c3ccncc3)n2-c2ccccc2)cc1
inactive: NCI-H23 lung 46.9% | NCI-H226 lung 24.2% | NCI-H322M lung 84.9% | HOP-62 NSCLC 39.2% | NCI-H460 lung 15.9% | A549/ATCC NSCLC 68.4% | COLO 205 colon 104%
active: HOP-92 NSCLC 3.16% | NCI-H522 lung -8.08% | 786-0 renal -43.1%

CC1(C)CC[C@]2(C(=O)O)CC[C@]3(C)C(=CC[C@@H]4[C@@]5(C)C/C(=C/O)C(=O)C(C)(C)[C@@H]5CC[C@]43C)[C@@H]2C1
inactive: NCI-H23 lung 22.2% | NCI-H226 lung 96.2% | NCI-H322M lung 62.2% | HOP-62 NSCLC 73.1% | NCI-H460 lung 83.6% | HOP-92 NSCLC 89% | NCI-H522 lung 25.2% | A549/ATCC NSCLC 89.4% | 786-0 renal 84.3% | COLO 205 colon 74.9%

CC(C)c1ccc(NC(=O)Nc2ccc(NC(=O)CCCC(=O)NOCc3ccccc3)cc2)cc1
inactive: NCI-H23 lung 98.4% | NCI-H226 lung 85.2% | NCI-H322M lung 90.6% | HOP-62 NSCLC 91.2% | NCI-H460 lung 77.9% | HOP-92 NSCLC 104% | NCI-H522 lung 71.3% | A549/ATCC NSCLC 85.3% | 786-0 renal 101% | COLO 205 colon 93.4%

C#CCOc1cccc(Nc2ncnc3c(NC(=O)C=C)cccc23)c1
active: HOP-92 NSCLC 9.26% | NCI-H522 lung -5.23%
inactive: NCI-H23 lung 38.9% | NCI-H226 lung 52% | NCI-H322M lung 54.9% | HOP-62 NSCLC 39% | NCI-H460 lung 12.8% | A549/ATCC NSCLC 27.5% | 786-0 renal 14% | COLO 205 colon 26.3%

CC(O)c1cnc(/C=C2\SC(=S)N(Cc3ccccc3)C2=O)s1 (stereo not given)
inactive: NCI-H23 lung 99.7% | NCI-H226 lung 90.3% | NCI-H322M lung 87.8% | HOP-62 NSCLC 39% | NCI-H460 lung 96.8% | HOP-92 NSCLC 43.7% | A549/ATCC NSCLC 66.7% | 786-0 renal 59.2% | COLO 205 colon 35.7%
active: NCI-H522 lung 0.337%

Cc1ccc(Cc2cnc(NC(=O)c3cc(Br)cs3)s2)cc1
inactive: NCI-H23 lung 73.1% | NCI-H226 lung 73.1% | NCI-H322M lung 79.7% | HOP-62 NSCLC 50.8% | NCI-H460 lung 46.7% | HOP-92 NSCLC 59.1% | NCI-H522 lung 34.3% | A549/ATCC NSCLC 51% | 786-0 renal 67.8% | COLO 205 colon 80%

O=C(O)/C(=C\c1ccc(Cl)cc1)c1ccc(Cl)cc1
inactive: NCI-H23 lung 90.8% | NCI-H226 lung 99.1% | NCI-H322M lung 92.2% | HOP-62 NSCLC 104% | NCI-H460 lung 97.5% | HOP-92 NSCLC 67.7% | NCI-H522 lung 81.9% | A549/ATCC NSCLC 88.5% | 786-0 renal 90.3% | COLO 205 colon 117%

OCc1cccc(-c2ccc3ncc(-c4nc(NC5CC5)ncc4F)n3c2)c1
active: NCI-H23 lung -16.3% | NCI-H226 lung 2.19% | NCI-H322M lung -6.44% | HOP-62 NSCLC 2.21% | NCI-H460 lung -4.33% | HOP-92 NSCLC -13.9% | NCI-H522 lung -13.9% | A549/ATCC NSCLC -8.48% | 786-0 renal 6.46% | COLO 205 colon -39.7%

O=c1oc2ccccc2cc1C1=NN=C(SCc2ccccc2)SC1
inactive: NCI-H23 lung 94.9% | NCI-H226 lung 96.6% | NCI-H322M lung 102% | HOP-62 NSCLC 82.9% | NCI-H460 lung 112% | HOP-92 NSCLC 87.2% | NCI-H522 lung 89.2% | A549/ATCC NSCLC 96.6% | 786-0 renal 94.8% | COLO 205 colon 113%

Cc1cc(=O)[nH]c2c(C#N)cnn12
inactive: NCI-H23 lung 102% | NCI-H226 lung 96.4% | NCI-H322M lung 101% | HOP-62 NSCLC 105% | NCI-H460 lung 104% | HOP-92 NSCLC 109% | NCI-H522 lung 89.1% | A549/ATCC NSCLC 97.5% | 786-0 renal 105% | COLO 205 colon 114%

O=C1N[C@@H]2NC(=[N+]3CCOCC3)N[C@@H]2N1
inactive: NCI-H23 lung 103% | NCI-H226 lung 94.8% | NCI-H322M lung 96.3% | HOP-62 NSCLC 103% | NCI-H460 lung 104% | HOP-92 NSCLC 120% | NCI-H522 lung 92.9% | A549/ATCC NSCLC 101% | 786-0 renal 98.8% | COLO 205 colon 115%

CN1CCN(Cc2ccc(NC(=O)c3cncc(C#Cc4cnc(N)c5ccccc45)c3)cc2C(F)(F)F)CC1
active: NCI-H23 lung -74.1% | NCI-H226 lung -91% | NCI-H322M lung -87.1% | HOP-62 NSCLC -74.7% | NCI-H460 lung -77.3% | HOP-92 NSCLC -74.4% | NCI-H522 lung -73.2% | A549/ATCC NSCLC -89.1% | 786-0 renal -79.6% | COLO 205 colon -78.1%

N#C/C(=C\c1ccc(-c2ccc(Cl)cc2)o1)C(=O)Nc1ncc(Cc2ccc(Cl)cc2)s1
inactive: NCI-H23 lung 31.8% | NCI-H226 lung 65% | NCI-H322M lung 22.8% | HOP-92 NSCLC 94.6% | NCI-H522 lung 46.3% | 786-0 renal 42% | COLO 205 colon 57.2%
active: HOP-62 NSCLC -9.27% | NCI-H460 lung -38.3% | A549/ATCC NSCLC -8.3%

Cn1ccc2c3c(ccc21)CC3=O
inactive: NCI-H23 lung 97% | NCI-H226 lung 100% | NCI-H322M lung 116% | HOP-62 NSCLC 111% | NCI-H460 lung 108% | HOP-92 NSCLC 114% | NCI-H522 lung 98.4% | A549/ATCC NSCLC 105% | 786-0 renal 107% | COLO 205 colon 119%

CC1=NN(c2nc(SCC(=O)Nc3nc4ccc(C)cc4s3)nc(-c3ccccc3)c2C#N)C(=O)C1
inactive: NCI-H23 lung 105% | NCI-H226 lung 89.4% | NCI-H322M lung 96.7% | HOP-62 NSCLC 86.4% | NCI-H460 lung 100% | HOP-92 NSCLC 85% | NCI-H522 lung 91.1% | A549/ATCC NSCLC 107% | 786-0 renal 100% | COLO 205 colon 118%

O=C(/C=C/c1cccs1)c1ccc(Cl)nc1
inactive: NCI-H23 lung 102% | NCI-H226 lung 107% | NCI-H322M lung 99.3% | HOP-62 NSCLC 94.9% | NCI-H460 lung 106% | HOP-92 NSCLC 105% | NCI-H522 lung 82% | A549/ATCC NSCLC 98.6% | 786-0 renal 93.7% | COLO 205 colon 108%
